Granule exo inh: lytic granule exocytosis inhibition | TALL-104 LAMP-1 surface exposure, flow cytometry; cells stimulated with thapsigargin and PMA | inhibition, % at 10 µM | AID 651702 | hit rate 0.66% among 360,000;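 active = inhibition above about 55%, limit read from the data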
ABHD5-PLIN5 inh: blocks binding of human ABHD5 to perilipin-5; Split G. princeps luciferase complementation, luminescence, 4 h; AID 602281; inhibition, % at 4 µM; Q00G26+Q8WTS1; hit rate 0.78% among 360,000;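 active = inhibition above the mean inhibition across every tested compound plus 3 SD, cut at about 22% in these data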;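 note: 0% = DMSO only wells and the 100% control is not disclosed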
TLR4-MyD88 BLA: TLR4-MyD88 interaction inhibition in cells; O00206+Q99836; HeLa CL3-4 TLR4/MyD88 BLA complementation, FRET ratio; inhibition, % at 8.4 µM; hit rate 0.18% among 200,000; in the data active = inhibition above about 25%;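 note: 0% = vehicle and 100% = reference inhibitor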
NOD2-RIPK2 inh: NOD2-RIPK2 protein interaction inhibition. O43353. CHO BLA complementation NOD2-RIPK2, CCF4 ratio. inhibition, % at 4.98 µM. hit rate 0.38% among 360,000. AID 624267; in the data active = inhibition above about 21%;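 note: 0% = vehicle only and 100% = reference blocker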
TLR9-MyD88 inh: blocks human TLR9 binding to MyD88; hit rate 0.21% among 340,000; Q9NR96+Q99836; CHO BLA complementation TLR9-MyD88, CCF4 FRET ratio; inhibition, % at 4.98 µM;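 active = inhibition above the mean over all tested compounds plus 3 SD, cut at about 21% in these data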;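 note: 0% = DMSO only wells and 100% = clavulanate BLA inhibitor control wells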
B2AR ag: human beta-2 adrenergic receptor agonism by FAP. hit rate 0.43% among 340,000. response, % (no concentration beside the values). Am2.2-beta2AR cells, FAP receptor internalization, flow cytometry;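 active = response above a set limit, near 3 SD of response in nonfluorescent compounds, cut at about 42% in these data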
An asterisk follows results filed as active; i = inactive; · = no result given. Shown are actives, neighbours in structure and some others; about 2% of the full set was active somewhere.

SMILES	Granule exo inh	ABHD5-PLIN5 inh	TLR4-MyD88 BLA	NOD2-RIPK2 inh	TLR9-MyD88 inh	B2AR ag
COc1cccc(CNC(=O)[C@@H]2CCCN2)c1	20	1	·	-10	·	·
CCN(CC)CCOCCOC(=O)C(CC)(CC)c1ccccc1	3	23*	·	-13	·	-1
CCC1(c2ccc(F)cc2)NC(=O)N(CC(=O)N2CC(=O)Nc3ccccc32)C1=O (configuration not stated)	-3	-2	·	0	-8	0
COc1cccc(S(=O)(=O)Nc2ccc3c(c2)[C@H]2C[C@H](CC(=O)N[C@@H](C)c4ccccc4)O[C@H](CO)[C@H]2O3)c1	3	-4	·	5	1	·
OCC[C@@H]1C[C@H](O)[C@@H](O)[C@@]2(OCc3ccc4ccccc4c32)O1	-3	-3	·	10	·	·
CC(=O)n1cc(C(C[N+](=O)[O-])SCCN)c2ccccc21 (configuration not stated)	-1	-11	17	-1	-4	76*
COCCN1C(=O)CSCC1(C)C(=O)NCc1ccccc1 (configuration not stated)	-10	-6	·	-15	·	·
O=C1OC(Nc2ccc(F)cc2F)c2ccccc21 (configuration not stated)	-4	-4	4	-1	-6	0
CCOC(=O)c1c(-c2ccc(-c3ccccc3)cc2)csc1NC(=O)C1C2CCC(O2)C1C(=O)O (configuration not stated)	12	34*	5	-11	-8	12
CCOC(=O)CSC1=NC(=O)/C(=C/c2ccc(OC)cc2)S1	4	-17	12	4	5	69*
O=C(Oc1ccc2ccccc2c1Br)N1CCCCCC1	-4	-1	6	-1	-4	62*
O=C(Nc1ccc(N2CCOCC2)cc1)c1ccc([N+](=O)[O-])o1	6	-1	·	7	-4	6
Cc1ccc(Sc2ccc(/C=N/O)cc2[N+](=O)[O-])cc1	0	5	-7	8	4	58*
O=C1c2ccccc2C(=O)N1CC(O)COc1cccc2ccccc12 (configuration not stated)	1	10	·	3	·	·
CC(C)(CN1CCCN(CC(C)(C)C(=O)O)C1=O)C(=O)O	22	-3	·	-3	4	·
CNC(=S)N/N=C/c1c2ccccc2c(Cl)c2ccccc12	56*	-6	·	12	9	-13
OCCN1CCN(CC(O)COc2ccc(Cl)cc2)CC1 (configuration not stated)	-3	5	-5	-19	-3	5
O=C(C(=O)N(Cc1ccccc1)Cc1ccccc1)c1c(-c2ccccc2)[nH]c2ccccc12	4	-7	·	-22	3	19
C[C@@H]1COc2cccc(N3CCC[C@@H]3CO)c2S(=O)(=O)N1	0	-11	·	-20	·	·
O=C(Nc1nnc(Cc2ccccc2)s1)C1CCN(C(=O)c2ccco2)CC1	2	13	·	-7	1	-10
COc1ccc(-c2cc3ccc(OC(C)C(=O)O)cc3oc2=O)cc1 (configuration not stated)	10	22*	·	7	0	4
COc1ccc(N=C2S/C(=C\c3ccc(N4CCOCC4)o3)C(=O)N2CCc2c[nH]c3ccccc23)cc1	82*	72*	4	33*	0	-499
Nc1c(N2CCOCC2)cc(Cl)c2nonc12	-2	-13	-6	-1	-5	46*
COc1ccc(-c2ccc(C(=O)Nc3cc(OC)c(OC)c(OC)c3)c3occc23)c(C)c1	-9	-1	·	-8	·	·
COc1ccc(S(=O)(=O)NCc2ccco2)c2ccccc12	-11	23*	-6	0	1	4
SMILES	Granule exo inh	ABHD5-PLIN5 inh	TLR4-MyD88 BLA	NOD2-RIPK2 inh	TLR9-MyD88 inh	B2AR ag
CCNc1ccc(Br)cc(C(=O)/C=C/c2ccc(Cl)cc2Cl)c1=O	5	47*	1	7	11	-97
Cc1ccc(/C=C2\C(=O)ON=C2c2ccccc2)o1	1	-4	19	-7	·	5
CN1C(=O)/C(=N/OC(=O)c2ccccc2)c2ccccc21	87*	12	0	3	-2	-6
CCN(CC)c1nc(Nc2ccc([N+](=O)[O-])cc2)nc(N(CC)CC)n1	107*	-4	·	-9	3	26
Cc1cc(NC(=O)CCc2ccc(-c3ccccc3)o2)no1	-6	-1	·	-7	-10	2
O=C(Nc1nc(-c2ccco2)c(-c2ccco2)s1)c1c(F)cccc1Cl	0	33*	·	3	-5	-3
N#Cc1c(N)n(-c2ccccc2)c(=O)c2cc([N+](=O)[O-])ccc12	0	-3	-10	4	11	-5
COc1ccc(S(=O)(=O)N(C)C[C@H]2Oc3ccc(NS(=O)(=O)c4ccc(F)cc4)cc3C(=O)N([C@H](C)CO)C[C@@H]2C)cc1	-9	4	·	-9	2	-5
CC(C)(C)S(=O)N1Cc2cc(C(=O)NCc3ccc4c(c3)OCO4)nc(-c3cccc(-c4cc5ccccc5o4)c3)c2[C@@H]1CCO (some centres not stated)	51	24*	·	0	·	·
COc1nc(Cl)cn(-c2ccc(C)cc2)c1=O	-4	0	-7	4	5	8
COC(=O)c1ccc(C2NC(=S)N(c3ccccc3)C(C)=C2C(=O)Nc2ccccc2OC)cc1 (configuration not stated)	-2	6	1	-12	0	46*
CCOc1cc2[nH]c(=S)n(CCOC)c(=O)c2cc1OCC	0	-3	-9	-6	0	6
COc1ccc(C(C)(C)C)cc1NC(=O)COC(=O)CN1C(=O)NC2(CCCCC2C)C1=O (configuration not stated)	-15	1	·	-3	-1	-4
Cc1cnc(-c2nc3ccccc3n2C(C)C(=O)Nc2c(C)cccc2C)cn1 (configuration not stated)	-14	-2	·	-16	·	·
Cc1cc2nc(-c3ccc(Cl)cc3)c(CC3CCCCC3)n2c(C)c1Br	0	-5	·	-4	·	·
COc1ccc2cc(-c3[nH]ncc3CN3C[C@@H]4CCC[C@H]3C4)ccc2c1	15	23*	2	-2	4	-7
O=C(N/N=C/c1ccccn1)c1sc2ccccc2c1Cl	60*	5	·	-7	13	19
CCCN1C(=O)/C(=C/c2ccc(C)o2)SC1=Nc1ccc(OC)cc1	80*	5	2	4	-2	16
Cc1cc2c(=O)n(Cc3ccco3)c(SCC(=O)c3ccc(Cl)s3)nc2s1	2	4	-15	-3	2	52*
CCOc1ccc(Nc2nc(N)nc(CCl)n2)cc1	60*	1	·	-5	-7	26
Cc1cccc(C)c1NC(=O)C1(C)CN(S(C)(=O)=O)CC(=O)N1CCCN1CCOCC1 (configuration not stated)	-3	7	·	-10	·	·
Cc1ccc(/C=N/N2CCN(c3ccncc3S(=O)(=O)N3CCCCC3)CC2)cc1	0	-1	-6	2	-7	-2
C#CCOCCOCCOCCNc1nc(N2CCN(C(=O)CCCCCCCCCCNC(=O)[C@H](CO)n3cc(CCCSC)nn3)CC2)nc(N2CCN(C(=O)CCCCCCCCCCNC(=O)[C@H](CCCCN)n3cc(CCO)nn3)CC2)n1	1	49*	·	7	-5	35
C=CCN1C(=O)/C(=C/c2ccc(-c3ccc(F)cc3)o2)SC1=S	93*	-1	·	-5	1	-143
C[C@H](CO)N1C[C@H](C)[C@@H](CN(C)C(=O)NC2CCCCC2)Oc2ccc(NC(=O)Cc3ccccc3)cc2C1=O	-4	-5	·	8	-6	0

Assay outcomes: PubChem, several laboratories
